# Data taken from the supplement of paper PMC8728848.
# The full list was thinned out, with the strongest signals kept by preference.
# Legend:
# Test in all cases: glycan array binding signal (z-score within array); higher = stronger binding
# Conditions in all cases: glycan notation: IUPAC condensed, linker removed
# [1] = biological target: Fuc(a1-2)Gal(b1-3)GalNAc(b1-4)[Neu5Ac(a2-3)]Gal(b1-4)Glc
# Procedure, shortened: (§1)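 Columns mapping to the same glycan were averaged after glycan names were converted to IUPAC-condensed notation. The data come from 3228 arrays in the Consortium for Functional Glycomics database, limited to those with an available protein sequence. Binding is reported as a within-array Z-score averaged across arrays of one protein sequence and across linkers.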
# [2] = biological target: Fuc(a1-2)Gal(b1-4)Glc
# Procedure, shortened: as §1
# [3] = biological target: Fuc(a1-2)Gal(b1-4)Glc6S
# Procedure, shortened: as §1
# [4] = biological target: Fuc(a1-2)Gal(b1-4)GlcNAc
# Procedure, shortened: as §1
# [5] = biological target: Fuc(a1-2)Gal(b1-4)GlcNAc6S
# Procedure, shortened: as §1
# [6] = biological target: Fuc(a1-2)Gal6S(b1-4)Glc
# Procedure, shortened: as §1
# [7] = biological target: Fuc(a1-2)Gal6S(b1-4)Glc6S
# Procedure, shortened: as §1
# [8] = biological target: Fuc(a1-2)[Gal(a1-4)]Gal(b1-4)GlcNAc
# Procedure, shortened: as §1
# [9] = biological target: Fuc(a1-2)[GalNAc(a1-3)]Gal(b1-4)GlcNAc
# Procedure, shortened: as §1
# [10] = biological target: Fuc(a1-2)[GalNAc(a1-4)]Gal(b1-4)GlcNAc
# Procedure, shortened: as §1
# [11] = biological target: Gal(a1-3)Gal(b1-3)GlcNAc
# Procedure, shortened: as §1
# [12] = biological target: Gal(a1-3)Gal(b1-4)Glc
# Procedure, shortened: as §1
# [13] = biological target: Gal(a1-3)Gal(b1-4)GlcNAc
# Procedure, shortened: as §1
# [14] = biological target: Gal(a1-4)Gal(b1-3)GlcNAc(b1-2)Man(a1-3)[Gal(a1-4)Gal(b1-3)GlcNAc(b1-2)Man(a1-6)]Man(b1-4)GlcNAc(b1-4)GlcNAc
# Procedure, shortened: as §1
# [15] = biological target: Gal(a1-4)Gal(b1-4)GlcNAc
# Procedure, shortened: as §1
# [16] = biological target: Gal(a1-4)GlcNAc
# Procedure, shortened: as §1
# [17] = biological target: Gal(b1-4)GlcNAc(b1-2)[Gal(b1-4)GlcNAc(b1-4)]Man(a1-3)[Gal(b1-4)GlcNAc(b1-2)[Gal(b1-4)GlcNAc(b1-6)]Man(a1-6)]Man(b1-4)GlcNAc(b1-4)GlcNAc
# Procedure, shortened: as §1
# [18] = biological target: Gal3S6S(b1-4)GlcNAc6S
# Procedure, shortened: as §1
# [19] = biological target: Gal6S(b1-4)GlcNAc
# Procedure, shortened: as §1
# [20] = biological target: GalNAc(a1-3)Fuc(a1-2)Gal(b1-4)GlcNAc(b1-3)[GalNAc(a1-3)Fuc(a1-2)Gal(b1-4)GlcNAc(b1-6)]GalNAc
# Procedure, shortened: as §1
# [21] = biological target: GalNAc(b1-3)Gal
# Procedure, shortened: as §1
# [22] = biological target: Glc(a1-6)Glc(a1-6)Glc(a1-6)Glc
# Procedure, shortened: as §1
# [23] = biological target: Glc(b1-4)Glc
# Procedure, shortened: as §1
# [24] = biological target: Glc(b1-6)Glc
# Procedure, shortened: as §1
# [25] = biological target: GlcNAc(a1-4)Gal(b1-4)GalNAc
# Procedure, shortened: as §1
# [26] = biological target: GlcNAc(a1-6)Gal(b1-4)GlcNAc
# Procedure, shortened: as §1
# [27] = biological target: GlcNAc(b1-2)[GlcNAc(b1-6)]Man(a1-6)[GlcNAc(b1-2)Man(a1-3)]Man(b1-4)GlcNAc(b1-4)GlcNAc
# Procedure, shortened: as §1
# [28] = biological target: Kdn(a2-3)Gal(b1-4)GlcNAc
# Procedure, shortened: as §1
# [29] = biological target: Neu5Ac(a2-3)Gal(b1-3)GalNAc
# Procedure, shortened: as §1
# [30] = biological target: Neu5Ac(a2-3)Gal(b1-3)GlcNAc(b1-3)Gal(b1-4)GlcNAc
# Procedure, shortened: as §1
# [31] = biological target: Neu5Ac(a2-3)Gal(b1-3)[Fuc(a1-4)]GlcNAc
# Procedure, shortened: as §1
# [32] = biological target: Neu5Ac(a2-3)Gal(b1-3)[Fuc(a1-4)]GlcNAc(b1-3)Gal(b1-4)[Fuc(a1-3)]GlcNAc
# Procedure, shortened: as §1
# [33] = biological target: Neu5Ac(a2-3)Gal(b1-3)[Neu5Ac(a2-6)]GalNAc
# Procedure, shortened: as §1
# [34] = biological target: Neu5Ac(a2-3)Gal(b1-4)GlcNAc(b1-3)Gal(b1-3)GlcNAc
# Procedure, shortened: as §1
# [35] = biological target: Neu5Ac(a2-3)Gal(b1-4)GlcNAc(b1-6)[Gal(b1-3)]GalNAc
# Procedure, shortened: as §1
# [36] = biological target: Neu5Ac(a2-3)Gal(b1-4)GlcNAc(b1-6)[Neu5Ac(a2-3)Gal(b1-3)]GalNAc
# Procedure, shortened: as §1
# [37] = biological target: Neu5Ac(a2-3)GalNAc
# Procedure, shortened: as §1
# [38] = biological target: Fuc(a1-2)Gal(b1-3)GlcNAc
# Procedure, shortened: as §1
# [39] = biological target: Fuc(a1-2)Gal(b1-4)[Fuc(a1-3)]GlcNAc(b1-3)Gal(b1-4)[Fuc(a1-3)]GlcNAc
# Procedure, shortened: as §1
# [40] = biological target: Fuc(a1-3)[Gal(b1-4)]GlcNAc(b1-2)Man(a1-3)[Fuc(a1-3)[Gal(b1-4)]GlcNAc(b1-2)Man(a1-6)]Man(b1-4)GlcNAc(b1-4)GlcNAc
# Procedure, shortened: as §1
# [41] = biological target: Gal(a1-4)Gal(b1-4)GlcNAc(b1-3)Gal(b1-4)Glc
# Procedure, shortened: as §1
# [42] = biological target: Gal(b1-4)GlcNAc(b1-3)[Gal(b1-4)GlcNAc(b1-6)]Gal(b1-4)GlcNAc
# Procedure, shortened: as §1
# [43] = biological target: Gal(b1-4)GlcNAc(b1-6)GalNAc
# Procedure, shortened: as §1
# [44] = biological target: Gal3S(b1-4)GlcNAc6S
# Procedure, shortened: as §1
# [45] = biological target: GalNAc(b1-3)Gal(a1-4)Gal(b1-4)GlcNAc
# Procedure, shortened: as §1
# [46] = biological target: GlcNAc(a1-3)Gal(b1-4)GlcNAc
# Procedure, shortened: as §1
# [47] = biological target: Kdn(a2-6)Gal(b1-4)GlcNAc
# Procedure, shortened: as §1
# [48] = biological target: Man(a1-2)Man(a1-3)[Man(a1-2)Man(a1-6)]Man(a1-6)[Man(a1-2)Man(a1-2)Man(a1-3)]Man(b1-4)GlcNAc(b1-4)GlcNAc
# Procedure, shortened: as §1
# [49] = biological target: Man(a1-2)Man(a1-6)[Man(a1-3)]Man(a1-6)[Man(a1-2)Man(a1-2)Man(a1-3)]Man
# Procedure, shortened: as §1
# [50] = biological target: Man(a1-2)Man(a1-6)[Man(a1-3)]Man(a1-6)[Man(a1-2)Man(a1-2)Man(a1-3)]Man(b1-4)GlcNAc(b1-4)GlcNAc
# Procedure, shortened: as §1
# [51] = biological target: Man(a1-3)[Man(a1-6)]Man
# Procedure, shortened: as §1
# [52] = biological target: Man(a1-3)[Man(a1-6)]Man(a1-6)[Man(a1-2)Man(a1-3)]Man(b1-4)GlcNAc(b1-4)GlcNAc
# Procedure, shortened: as §1
# [53] = biological target: Neu5Ac(a2-3)Gal(b1-3)[Neu5Ac(a2-3)Gal(b1-4)]GlcNAc
# Procedure, shortened: as §1
# [54] = biological target: Neu5Ac(a2-3)Gal(b1-4)GlcNAc(b1-2)Man(a1-3)[GlcNAc(b1-2)Man(b1-4)GlcNAc(b1-2)Man(a1-6)]Man(b1-4)GlcNAc(b1-4)GlcNAc
# Procedure, shortened: as §1
# [55] = biological target: Neu5Ac(a2-3)Gal(b1-4)GlcNAc(b1-3)GalNAc
# Procedure, shortened: as §1
# [56] = biological target: Neu5Ac(a2-3)Gal(b1-4)[Fuc(a1-3)]GlcNAc(b1-3)Gal
# Procedure, shortened: as §1
# [57] = biological target: Neu5Ac(a2-3)Gal(b1-4)[Fuc(a1-3)]GlcNAc(b1-6)[Neu5Ac(a2-3)Gal(b1-3)]GalNAc
# Procedure, shortened: as §1
# [58] = biological target: Neu5Ac(a2-6)Gal(b1-4)GlcNAc(b1-3)Gal(b1-3)GlcNAc
# Procedure, shortened: as §1
# [59] = biological target: Neu5Ac(a2-6)Gal(b1-4)GlcNAc(b1-3)Gal(b1-4)[Fuc(a1-3)]GlcNAc(b1-3)Gal(b1-4)[Fuc(a1-3)]GlcNAc
# Procedure, shortened: as §1
# [60] = biological target: Neu5Ac(a2-8)Neu5Ac
# Procedure, shortened: as §1
# [61] = biological target: Neu5Ac(a2-8)Neu5Ac(a2-8)Neu5Ac
# Procedure, shortened: as §1
# [62] = biological target: Neu5Ac(b2-6)Gal(b1-4)GlcNAc
# Procedure, shortened: as §1
binder,measurement,setting,value
"UEA-I (Ulex europaeus), P22972 (protein) SDDLSFKFKNFSQNGKDLSFQGDASVIETGVLQLNKVGNNLPDETGGIARYIAPIHIWNCNTGEVASFITSFSFFMETSANPKAATDGLTFFLAPPDSPLRRAGGYFGLFEDTKDNDSSYQTVAVEFDTIGSPVNFDDPGFPHIGIDVNRVKSINAERWNKRYGLNNVANVEIIYEASSKTLTASLTYPSDQTSISVTSIVDLKEILPEWVSVGFSGGTYIGRQATHEVLNWYFTSNLIN",glycan array binding signal (z-score),[1],-0.19
same,glycan array binding signal (z-score),[2],5.21
same,glycan array binding signal (z-score),[3],8.13
same,glycan array binding signal (z-score),[4],6.42
same,glycan array binding signal (z-score),[5],6.86
same,glycan array binding signal (z-score),[6],4.06
same,glycan array binding signal (z-score),[7],8.02
same,glycan array binding signal (z-score),[8],5.33
same,glycan array binding signal (z-score),[9],-0.183
same,glycan array binding signal (z-score),[10],4.61
same,glycan array binding signal (z-score),[11],-0.18
same,glycan array binding signal (z-score),[12],-0.172
same,glycan array binding signal (z-score),[13],-0.186
same,glycan array binding signal (z-score),[14],-0.17
same,glycan array binding signal (z-score),[15],-0.176
same,glycan array binding signal (z-score),[16],-0.174
same,glycan array binding signal (z-score),[17],-0.175
same,glycan array binding signal (z-score),[18],-0.174
same,glycan array binding signal (z-score),[19],-0.188
same,glycan array binding signal (z-score),[20],-0.158
same,glycan array binding signal (z-score),[21],-0.18
same,glycan array binding signal (z-score),[22],-0.177
same,glycan array binding signal (z-score),[23],-0.178
same,glycan array binding signal (z-score),[24],-0.185
same,glycan array binding signal (z-score),[25],-0.175
same,glycan array binding signal (z-score),[26],-0.176
same,glycan array binding signal (z-score),[27],-0.186
same,glycan array binding signal (z-score),[28],-0.185
same,glycan array binding signal (z-score),[29],-0.18
same,glycan array binding signal (z-score),[30],-0.182
same,glycan array binding signal (z-score),[31],-0.181
same,glycan array binding signal (z-score),[32],-0.186
same,glycan array binding signal (z-score),[33],-0.17
same,glycan array binding signal (z-score),[34],-0.178
same,glycan array binding signal (z-score),[35],-0.183
same,glycan array binding signal (z-score),[36],-0.179
same,glycan array binding signal (z-score),[37],-0.177
"Ficolin B (Rattus norvegicus), P57756 (protein) MVLGSAALFVLSLCVTELTLHAADTCPEVKVLDLEGSNKLTILQGCPGLPGALGPKGEAGAKGDRGESGLPGHPGKAGPTGPKGDRGEKGVRGEKGDTGPSQSCATGPRTCKELLTRGYFLTGWYTIYLPDCRPLTVLCDMDTDGGGWTVFQRRIDGTVDFFRDWTSYKQGFGSQLGEFWLGNDNIHALTTQGTNELRVDLADFDGNHDFAKYSSFQIQGEAEKYKLILGNFLGGGAGDSLTSQNNMLFSTKDQDNDQGSSNCAVRYHGAWWYSDCHTSNLNGLYLRGLHKSYANGVNWKSWKGYNYSYKVSEMKVRLI",glycan array binding signal (z-score),[1],-0.165
same,glycan array binding signal (z-score),[38],-0.197
same,glycan array binding signal (z-score),[4],-0.192
same,glycan array binding signal (z-score),[39],-0.205
same,glycan array binding signal (z-score),[40],-0.214
same,glycan array binding signal (z-score),[41],-0.169
same,glycan array binding signal (z-score),[42],1.56
same,glycan array binding signal (z-score),[43],-0.085
same,glycan array binding signal (z-score),[44],-0.2
same,glycan array binding signal (z-score),[45],-0.2
same,glycan array binding signal (z-score),[46],-0.127
same,glycan array binding signal (z-score),[26],0.051
same,glycan array binding signal (z-score),[47],-0.209
same,glycan array binding signal (z-score),[48],-0.224
same,glycan array binding signal (z-score),[49],-0.212
same,glycan array binding signal (z-score),[50],-0.18
same,glycan array binding signal (z-score),[51],-0.166
same,glycan array binding signal (z-score),[52],-0.182
same,glycan array binding signal (z-score),[53],3.17
same,glycan array binding signal (z-score),[54],5.65
same,glycan array binding signal (z-score),[55],-0.192
same,glycan array binding signal (z-score),[56],0.01
same,glycan array binding signal (z-score),[57],0.019
same,glycan array binding signal (z-score),[58],0.054
same,glycan array binding signal (z-score),[59],-0.204
same,glycan array binding signal (z-score),[60],3.73
same,glycan array binding signal (z-score),[61],2.69
same,glycan array binding signal (z-score),[62],8.52
